Seven molecules from PubChem BioAssay (NCI) can be followed below.

Test systems include HCT-15 colon; HT29 colon; SNB-19 CNS; U251 CNS; PC-3 prostate; SK-MEL-5 melanoma; UACC-62 melanoma; LOX IMVI melanoma; SK-MEL-28 melanoma; SK-MEL-2 melanoma; EKVX NSCLC; SN12C renal; UO-31 renal; TK-10 renal; ACHN renal; CAKI-1 renal; A498 renal; CCRF-CEM leukemia; MOLT-4 leukemia; SNB-75 CNS.
Common to all, as to experiment: NCI-60 one-dose screen, 48 h (100 = growth as untreated, 0 = no growth, -100 = all killed)
Conditions in all cases: 10 µM unless noted

The panel holds about 83,000 compounds, 20% with a hit somewhere; the sample as a whole holds those more often.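 Percent growth is the endpoint: 0 to 100 indicates growth inhibition (40 means 60% inhibition), 0 means no net growth, and negative values indicate cell death.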 Values without a mark were called inactive. Calls of active or inactive are those of the source. Rule for the calls: active = growth percent below 10; inactive = the rest.

For the molecule `C#CCC#CCN1CCC[C@H]1C(=O)NCC(=O)OC`, the growth in the experiment with HCT-15 colon is 102%; in the experiment on HT29 colon it was 104%; in the experiment with SNB-19 CNS, 98.9%; in the experiment on U251 CNS, 103%; in the experiment with PC-3 prostate it was 98.4%; in the experiment on SK-MEL-5 melanoma, 100%. In addition, the growth with UACC-62 melanoma is 104%; in the experiment with LOX IMVI melanoma it was 94.4%; in the experiment on SK-MEL-28 melanoma, 101%; in the experiment with SK-MEL-2 melanoma it was 99.8%; in the experiment on EKVX NSCLC it was 98.4%; in the experiment with SN12C renal, 98.4%. For the same molecule, the growth was 98.5% in the experiment with UO-31 renal; 99.4% with TK-10 renal; 101% with ACHN renal; 102% in the experiment with CAKI-1 renal; 129% in the experiment with A498 renal; 109% in the experiment with CCRF-CEM leukemia. Also, the growth in the experiment with MOLT-4 leukemia was 107%.

Take `NS(=O)(=O)c1ccc(-n2cc(CN3CCCCC3)nn2)cc1`: the growth in the experiment on HCT-15 colon was 107%; with HT29 colon it was 96.7%; with SNB-75 CNS, 92.8%; with SNB-19 CNS, 102%; in the experiment with PC-3 prostate it was 98.9%; in the experiment on SK-MEL-5 melanoma, 99.6%. The growth was 97.4% with UACC-62 melanoma; 101% in the experiment with LOX IMVI melanoma; 109% with SK-MEL-28 melanoma; 109% in the experiment with SK-MEL-2 melanoma; 101% in the experiment on EKVX NSCLC; 100% in the experiment on SN12C renal. For the same molecule, the growth was 82.2% with UO-31 renal; 102% with TK-10 renal; 107% in the experiment with ACHN renal; 92.6% in the experiment on CAKI-1 renal; 93.6% with A498 renal; 108% with CCRF-CEM leukemia. The growth in the experiment on MOLT-4 leukemia is 98.5%.

For `C=CCN(C)S(=O)(=O)/N=C1\NC(=O)NC1=C(Cl)Cl`, the growth in the experiment with HCT-15 colon was -77.2% (active); in the experiment with HT29 colon, 5.89% (active); in the experiment with SNB-19 CNS, 58.4%; in the experiment on U251 CNS, -10.2% (active); in the experiment on PC-3 prostate, 47%; in the experiment on SK-MEL-5 melanoma it was 91.6%. Moreover, the growth in the experiment with UACC-62 melanoma was 32.9%; with LOX IMVI melanoma, -88.3% (active); with SK-MEL-28 melanoma it was -83.6% (active); with SK-MEL-2 melanoma, 90%; in the experiment on EKVX NSCLC, 62.8%; in the experiment with SN12C renal, -22.5% (active). Moreover, the growth with UO-31 renal is 92.5%; with TK-10 renal, 65.7%; in the experiment on ACHN renal it was -96.7% (active); in the experiment on CAKI-1 renal it was 2.82% (active); in the experiment with A498 renal, 97.6%; in the experiment on CCRF-CEM leukemia it was -27.1% (active). In the experiment on MOLT-4 leukemia, the growth is -19.7% (active).

Consider `O=S(=O)(NCCCNc1nccc(-c2[nH]c(-c3ccccc3)nc2-c2ccc(Cl)c(O)c2)n1)c1cccc2ccccc12`, for which the growth is 16.3% in the experiment on HCT-15 colon; 38.6% in the experiment on HT29 colon; 43.4% in the experiment on SNB-75 CNS; 37.8% with SNB-19 CNS; 26.2% in the experiment with PC-3 prostate; 13.1% in the experiment with SK-MEL-5 melanoma. The growth with UACC-62 melanoma was 17.4%; in the experiment with LOX IMVI melanoma, 19.8%; in the experiment on SK-MEL-28 melanoma, 29.8%; in the experiment with SK-MEL-2 melanoma it was -4.81% (active); in the experiment on SN12C renal, 24%; in the experiment with UO-31 renal it was 20.2%. For the same molecule, the growth with TK-10 renal was 49.7%; with ACHN renal, 19.6%; in the experiment with CAKI-1 renal it was 39.5%; in the experiment with A498 renal it was 71.9%; in the experiment with CCRF-CEM leukemia, 20%; with MOLT-4 leukemia it was 18.7%.

On to `C=CC(=O)N1CCC=C(c2cc3c(N[C@H](C)c4ccccc4)ncnc3[nH]2)C1`, for which the growth is 73.2% in the experiment with HCT-15 colon; 66.5% with HT29 colon; 3.25% (active) in the experiment with SNB-75 CNS; 77.1% in the experiment on SNB-19 CNS; 68.9% with PC-3 prostate; 85.7% in the experiment with SK-MEL-5 melanoma. For the same molecule, the growth in the experiment with UACC-62 melanoma was 68.5%; in the experiment with LOX IMVI melanoma, 57.5%; with SK-MEL-28 melanoma it was 91.6%; in the experiment with SK-MEL-2 melanoma, 89.7%; in the experiment with EKVX NSCLC, 28.1%; in the experiment with SN12C renal it was 29.3%. Moreover, the growth in the experiment on UO-31 renal was 20.5%; with TK-10 renal, -5.86% (active); with ACHN renal, 6.81% (active); in the experiment on CAKI-1 renal, 14.4%; in the experiment with A498 renal, -27.8% (active); in the experiment on MOLT-4 leukemia, 93.4%.

As for `COc1c(N2CC3CCCNC3C2)c(F)cc2c(=O)c(C(=O)N/N=C/c3ccc(N(C)C)cc3)cn(C3CC3)c12` (stereo not drawn), the growth was 16.4% in the experiment with HCT-15 colon; -12% (active) with HT29 colon; 100% in the experiment on SNB-75 CNS; 78.3% in the experiment on SNB-19 CNS; 60.4% in the experiment with PC-3 prostate; 83.9% with SK-MEL-5 melanoma. The growth in the experiment on UACC-62 melanoma is 100%; in the experiment with LOX IMVI melanoma, -22.6% (active); in the experiment on SK-MEL-2 melanoma, 114%; in the experiment with EKVX NSCLC, 86.2%; in the experiment on UO-31 renal it was 59.1%; in the experiment with TK-10 renal, 122%. Moreover, the growth is 46.8% in the experiment with ACHN renal; 90.3% in the experiment on CAKI-1 renal; 113% in the experiment with A498 renal; 29.6% in the experiment on CCRF-CEM leukemia; 29.5% in the experiment with MOLT-4 leukemia.

Consider `CCOc1ccc(NC2=C(Cl)C(=O)c3nc(C)ccc3C2=O)cc1`, for which the growth was -83.2% (active) with HCT-15 colon; 15.9% in the experiment with HT29 colon; 96.5% with SNB-75 CNS; 44.7% in the experiment on SNB-19 CNS; 10.4% with PC-3 prostate; -98.6% (active) in the experiment on SK-MEL-5 melanoma. Also, the growth was -43.3% (active) with UACC-62 melanoma; -76.4% (active) in the experiment on LOX IMVI melanoma; 8.93% (active) in the experiment with SK-MEL-28 melanoma; -49.8% (active) in the experiment with SK-MEL-2 melanoma; -97.5% (active) in the experiment with EKVX NSCLC; -57.3% (active) in the experiment with SN12C renal. The growth with UO-31 renal was -65% (active); in the experiment on TK-10 renal it was 121%; in the experiment with ACHN renal, -98.4% (active); with A498 renal, 101%; in the experiment with CCRF-CEM leukemia it was 0.626% (active); in the experiment with MOLT-4 leukemia it was -46.7% (active).
